In PubChem BioAssay AID1159580 (chemical genetic matrix, 2015):
Values joined by “and” are separate entries in the source; they are usually repeats but may differ in a detail not shown here. Identical values can stand only once. The campaign covered roughly 5,500 compounds. About 2,000 (36%) were called active. Roughly 18% stayed inconclusive and do not appear here. No stated cut-off is given here; in the data, active means normalized growth mostly below about 0.91 (no sharp cut-off); inconclusive means no clear call, values can overlap the other calls; inactive means mostly above about 0.92. This is one part of the list.

Test: chemical genetic growth profiling, strain panel (AID 1159580);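 further: tested at 20 µM; growth read once vehicle control cultures reached saturation at 30 °C; 1 = growth at the plate median or of vehicle wells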
Conditions: S. cerevisiae deletion strains, growth OD

Measured: normalized growth

Cc1c(N(C)C)c(=O)n(-c2ccccc2)n1C
inactive: locus YAL013W, strain DEP1, stronger effect = lower value 0.994 | locus YAL021C, strain ccr4, stronger effect = lower value 0.981 | locus YAL026C, strain drs2, stronger effect = lower value 0.977 | locus YAL030W, strain snc1, stronger effect = lower value 0.982 | locus YBL061C, strain skt5, stronger effect = lower value 1 | locus YBR009C, strain hhf1, stronger effect = lower value 0.976 | locus YBR021W, strain FUR4, stronger effect = lower value 1.01 | locus YBR023C, strain chs3, stronger effect = lower value 0.983 | locus YBR171W, strain sec66, stronger effect = lower value 0.987 | locus YBR229C, strain ROT2, stronger effect = lower value 0.978 | locus YBR231C, strain swc5, stronger effect = lower value 0.99 | locus YBR279W, strain paf1, stronger effect = lower value 0.996 | locus YCL011C, strain gbp2, stronger effect = lower value 1.01 | locus YCL016C, strain dcc1, stronger effect = lower value 0.993 | locus YCL029C, strain bik1, stronger effect = lower value 0.972 | locus YCL061C, strain MRC1, stronger effect = lower value 0.979 | locus YCL069W, strain vba3, stronger effect = lower value 1 | locus YCR088W, strain abp1, stronger effect = lower value 1 | locus YDL005C, strain med2, stronger effect = lower value 0.96 | locus YDL035C, strain GPR1, stronger effect = lower value 0.995 | locus YDL040C, strain nat1, stronger effect = lower value 0.991 | locus YDL074C, strain BRE1, stronger effect = lower value 0.984 | locus YDL101C, strain DUN1, stronger effect = lower value 0.983 | locus YDL134C, strain PPH21, stronger effect = lower value 0.997 | locus YDL185W, strain tfp1, stronger effect = lower value 0.962 | locus YDL192W, strain arf1, stronger effect = lower value 0.98 | locus YDR001C, strain nth1, stronger effect = lower value 0.994 | locus YDR069C, strain doa4, stronger effect = lower value 0.971 | locus YDR101C, strain arx1, stronger effect = lower value 0.99 | locus YDR137W, strain rgp1, stronger effect = lower value 0.986 | locus YDR150W, strain NUM1, stronger effect = lower value 0.993 | locus YDR159W, strain sac3, stronger effect = lower value 0.948 | locus YDR162C, strain NBP2, stronger effect = lower value 0.993 | locus YDR195W, strain ref2 0.934 | locus YDR297W, strain sur2, stronger effect = lower value 1 | locus YDR318W, strain mcm21, stronger effect = lower value 0.989 | locus YDR334W, strain swr1, stronger effect = lower value 0.987 | locus YDR335W, strain msn5, stronger effect = lower value 0.993 | locus YDR388W, stronger effect = lower value 0.998 | locus YDR392W, strain spt3, stronger effect = lower value 1 | locus YDR502C, strain sam2, stronger effect = lower value 0.999 | locus YEL003W, strain gim4, stronger effect = lower value 0.997 | locus YEL037C, strain rad23, stronger effect = lower value 0.998 | locus YEL061C, strain CIN8 (second series), stronger effect = lower value 1.01 | locus YEL061C, strain CIN8, stronger effect = lower value 0.996 | locus YER015W, strain faa2, stronger effect = lower value 0.995 | locus YER016W, strain bim1, stronger effect = lower value 0.999 | locus YER110C, stronger effect = lower value 0.981 | locus YER111C, strain swi4, stronger effect = lower value 0.983 | locus YER155C, strain BEM2 (second series), stronger effect = lower value 0.989 | locus YER155C, strain BEM2, stronger effect = lower value 0.995 | locus YER167W, strain BCK2, stronger effect = lower value 0.99 | locus YFR010W, strain ubp6, stronger effect = lower value 0.986 | locus YGL078C, strain dbp3, stronger effect = lower value 0.997 | locus YGL086W, strain mad1, stronger effect = lower value 1 | locus YGL167C, strain pmr1, stronger effect = lower value 0.982 | locus YGL173C, strain kem1, stronger effect = lower value 0.96 | locus YGL227W, strain vid30, stronger effect = lower value 0.984 | locus YGL240W, strain doc1, stronger effect = lower value 0.972 | locus YGL248W, strain PDE1, stronger effect = lower value 0.998 | locus YGL253W, strain hxk2, stronger effect = lower value 1.02 | locus YGR078C, strain PAC10, stronger effect = lower value 0.985 | locus YGR135W, strain pre9, stronger effect = lower value 0.991 | locus YGR229C, strain SMI1, stronger effect = lower value 0.992 | locus YGR252W, strain gcn5, stronger effect = lower value 1.1 | locus YHR013C, strain ard1, stronger effect = lower value 0.964 | locus YHR027C, strain rpn1, stronger effect = lower value 0.996 | locus YHR030C, strain SLT2, stronger effect = lower value 0.976 and 1.04 | locus YHR079C, strain IRE1 (second series), stronger effect = lower value 0.99 | locus YHR079C, strain IRE1, stronger effect = lower value 1.01 | locus YHR094C, strain hxt1, stronger effect = lower value 0.978 | locus YHR129C, strain ARP1, stronger effect = lower value 0.993 | locus YHR142W, strain chs7, stronger effect = lower value 1.02 | locus YHR200W, strain rpn10, stronger effect = lower value 0.999 | locus YIL066C, strain RNR3, stronger effect = lower value 0.992 | locus YIL073C, strain SPO22, stronger effect = lower value 0.923 | locus YIL125W, strain kgd1, stronger effect = lower value 0.99 | locus YIR030C, strain dcg1, stronger effect = lower value 0.99 | locus YJL092W, strain hpr5, stronger effect = lower value 1 | locus YJL095W, strain BCK1 (second series), stronger effect = lower value 0.997 | locus YJL095W, strain BCK1, stronger effect = lower value 0.966 and 1.04 | locus YJL115W, strain asf1, stronger effect = lower value 0.995 | locus YJL129C, strain trk1, stronger effect = lower value 0.983 | locus YJL134W, strain LCB3, stronger effect = lower value 0.997 | locus YJL154C, strain vps35, stronger effect = lower value 0.987 | locus YJL166W, strain qcr8, stronger effect = lower value 0.982 | locus YJL168C, strain set2, stronger effect = lower value 0.99 | locus YJL187C, strain SWE1 (second series), stronger effect = lower value 0.975 | locus YJR043C, strain POL32, stronger effect = lower value 0.986 | locus YJR066W, strain TOR1, stronger effect = lower value 0.972 | locus YJR075W, strain HOC1, stronger effect = lower value 0.997
